Reference: PubChem BioAssay AID1159580 (chemical genetic matrix, 2015)
In all, about 5,500 compounds went through this assay and about 2,000 (36%) were called active. Not shown: some 18% with an inconclusive outcome. No stated cut-off is given here; in the data, active means normalized growth mostly below about 0.91 (no sharp cut-off); inconclusive means no clear call, values can overlap the other calls; inactive means mostly above about 0.92. The list shows a part of the results.

Test: chemical genetic growth profiling, strain panel (AID 1159580);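 further: tested at 20 µM; growth read once vehicle control cultures reached saturation at 30 °C; 1 = growth at the plate median or of vehicle wells; lower values mean less growth of the strain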
Details: S. cerevisiae deletion strains, growth OD

Measured: normalized growth

O=S(=O)(O)c1cc(N=C=S)ccc1/C=C/c1ccc(N=C=S)cc1S(=O)(=O)O
inactive: locus YAL021C, strain ccr4, active compounds read low 1.03 | locus YAL026C, strain drs2, active compounds read low 1.01 | locus YAL030W, strain snc1, active compounds read low 1.02 | locus YBL061C, strain skt5, active compounds read low 1.03 | locus YBR009C, strain hhf1, active compounds read low 1.05 | locus YBR023C, strain chs3, active compounds read low 1.02 | locus YBR171W, strain sec66, active compounds read low 1.04 | locus YBR231C, strain swc5, active compounds read low 1.03 | locus YBR279W, strain paf1, active compounds read low 1.01 | locus YCL011C, strain gbp2, active compounds read low 1.02 | locus YCL016C, strain dcc1, active compounds read low 1.03 | locus YCL061C, strain MRC1, active compounds read low 1.02 | locus YCL069W, strain vba3, active compounds read low 1.02 | locus YCR088W, strain abp1, active compounds read low 1.02 | locus YDL005C, strain med2, active compounds read low 1.03 | locus YDL040C, strain nat1, active compounds read low 1.02 | locus YDR001C, strain nth1, active compounds read low 1.02 | locus YDR069C, strain doa4, active compounds read low 1.05 | locus YDR137W, strain rgp1, active compounds read low 1.01 | locus YDR159W, strain sac3, active compounds read low 1.06 | locus YDR195W, strain ref2 1.03 | locus YDR297W, strain sur2, active compounds read low 1.03 | locus YDR334W, strain swr1, active compounds read low 1.02 | locus YDR335W, strain msn5, active compounds read low 1.03 | locus YDR392W, strain spt3, active compounds read low 0.919 | locus YEL003W, strain gim4, active compounds read low 1.02 | locus YEL037C, strain rad23, active compounds read low 1.02 | locus YEL061C, strain CIN8 (second series), active compounds read low 1.02 | locus YER015W, strain faa2, active compounds read low 1.03 | locus YER016W, strain bim1, active compounds read low 1.03 | locus YER111C, strain swi4, active compounds read low 1.03 | locus YER155C, strain BEM2 (second series), active compounds read low 1.04 | locus YFR010W, strain ubp6, active compounds read low 1.03 | locus YGL167C, strain pmr1, active compounds read low 1.03 | locus YGL173C, strain kem1, active compounds read low 1.04 | locus YGL227W, strain vid30, active compounds read low 1.03 | locus YGL240W, strain doc1, active compounds read low 1.03 | locus YGL253W, strain hxk2, active compounds read low 1.03 | locus YHR013C, strain ard1, active compounds read low 1.04 | locus YHR027C, strain rpn1, active compounds read low 1.02 | locus YHR030C, strain SLT2, active compounds read low 0.996 | locus YHR079C, strain IRE1, active compounds read low 1.04 | locus YHR142W, strain chs7, active compounds read low 1.04 | locus YJL092W, strain hpr5, active compounds read low 1.01 | locus YJL095W, strain BCK1 (second series), active compounds read low 1.02 | locus YJL095W, strain BCK1, active compounds read low 0.99 | locus YJL115W, strain asf1, active compounds read low 1.02 | locus YJL129C, strain trk1, active compounds read low 1.06 | locus YJL154C, strain vps35, active compounds read low 1.02 | locus YJL164C, strain tpk1, active compounds read low 0.994 | locus YJL166W, strain qcr8, active compounds read low 1.02 | locus YJL187C, strain SWE1, active compounds read low 1.02 | locus YJR066W, strain TOR1, active compounds read low 0.924 | locus YKL160W, strain elf1, active compounds read low 1.02 | locus YKR026C, strain gcn3, active compounds read low 1.02 | locus YKR091W, strain srl3, active compounds read low 1.03 | locus YLL001W, strain dnm1, active compounds read low 1.01 | locus YLL026W, active compounds read low 1.01 | locus YLL041C, strain sdh2, active compounds read low 1.02 | locus YLR027C, strain aat2, active compounds read low 1.02 | locus YLR113W, strain HOG1, active compounds read low 1.11 | locus YLR221C, strain rsa3, active compounds read low 1.02 | locus YLR258W, strain gsy2, active compounds read low 1.03 | locus YLR262C, strain YPT6 (second series), active compounds read low 1.04 | locus YLR320W, strain mms22, active compounds read low 1.05 | locus YLR342W, strain FKS1, active compounds read low 1.04 | locus YLR357W, strain rsc2, active compounds read low 0.993 | locus YLR370C, strain arc18, active compounds read low 1.03 | locus YLR384C, strain iki3, active compounds read low 1.03 | locus YML120C, strain ndi1, active compounds read low 1.01 | locus YMR058W, strain fet3, active compounds read low 1.01 | locus YMR125W, strain sto1, active compounds read low 1.03 | locus YMR129W, active compounds read low 1.02 | locus YMR205C, strain PFK2, active compounds read low 1.06 | locus YMR231W, strain pep5, active compounds read low 1.02 | locus YNL071W, strain lat1, active compounds read low 1.02 | locus YNL183C, strain NPR1, active compounds read low 0.961 | locus YNL209W, strain ssb2, active compounds read low 1.03 | locus YNL248C, strain rpa49, active compounds read low 1 | locus YNL322C, strain KRE1 (second series), active compounds read low 1.03 | locus YNR049C, strain mso1, active compounds read low 1.03 | locus YOR001W, strain rrp6, active compounds read low 0.999 | locus YOR070C, strain gyp1, active compounds read low 1.01 | locus YOR080W, strain dia2, active compounds read low 1.04 | locus YOR083W, strain WHI5, active compounds read low 1.01 | locus YOR106W, strain vam3, active compounds read low 1.04 | locus YOR231W, strain MKK1, active compounds read low 1.03 | locus YOR265W, strain rbl2, active compounds read low 1.02 | locus YOR270C, strain vph1, active compounds read low 1.04 | locus YOR290C, strain snf2, active compounds read low 0.954 | locus YPL051W, strain arl3, active compounds read low 0.994 | locus YPL078C, strain atp4, active compounds read low 1.02 | locus YPL106C, strain sse1, active compounds read low 1.05 | locus YPL240C, strain hsp82, active compounds read low 1.03 | locus YPL256C, strain CLN2, active compounds read low 1.11
